DT40 TDP1 no CPT: qHTS for Inhibitors of human tyrosyl-DNA phosphodiesterase 1 (TDP1): qHTS in cells in absence of CPT; DT40 Tdp1-/- hTDP1 cells, no CPT, ATP luminescence, 48 h; Potency, µM (titrated, usually from 46.2 µM), inactives show top-dose activity change, negative = growth inhibition, actives largely listed as inhibitors; hit rate 15% among 420,000; AID 686978, 2013; also: potency is read from the fitted curve at half-maximal effect; nearly all actives have a fitted effect of over 55% in size
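Cells were dispensed at 400 per well, compounds added by pin tool, plates incubated ≥48 hr at 37 °C, then CellTiter-Glo added for 30 min at room temperature before luminescence reading. Line: DT40 Tdp1-/- complemented with hTDP1; camptothecin omitted.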
HT1080 IDH1KD tx: qHTS for induction of synthetic lethality in tumor cells producing 2HG: qHTS for the HT-1080-IDH1KD cell line. HT-1080 IDH1 knockdown viability, ATP luminescence, 48 h. hit rate 2% among 360,000. Potency, µM (series often up to 46.1 µM), for the others: at the highest dose activity, negative = toxicity, actives largely listed as cytotoxic. AID 686971, 2013;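 also: potency is read from the fitted curve at half-maximal effect; 0% = DMSO wells and -100% = cell-free medium wells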
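Viability of IDH1-knockdown HT-1080 fibrosarcoma cells was assessed by CellTiter-Glo after 48 h at 37 °C with titrated compound; concentration-effect curves were classified by fit quality and response size.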
IL1B secr inh: qHTS for Inhibitors of Inflammasome Signaling: IL-1-beta AlphaLISA Primary Screen; activity change, % at 57.5 µM; THP-1 LPS/ATP IL-1B secretion, AlphaLISA, 16 h; active compounds read low; hit rate 4.7% among 360,000; AID 743279, 2014; in the data active = activity change below about -50%; inconclusive = mostly about -30% to -49%
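THP-1 cells pretreated 1 hr with compounds (up to 57.5 uM final), then stimulated with LPS (250 ng/mL final) plus ATP (1.25 mM final); secreted IL-1B measured by AlphaLISA after 16 hr, decreased signal indicating inhibition.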
TDP1 cell CPT: qHTS for Inhibitors of human tyrosyl-DNA phosphodiesterase 1 (TDP1): qHTS in cells in presence of CPT; chicken DT40 Tdp1-/-;hTDP1 cells + 20 nM CPT, ATP luminescence, 48 h; Potency, µM (series often up to 46.2 µM), inactives show at the highest dose activity change, negative = growth inhibition, actives largely listed as inhibitors; hit rate 12% among 420,000; also: potency is read from the fitted curve at half-maximal effect; nearly all actives have a fitted effect of over 55% in size
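Chicken DT40 Tdp1-/- cells stably complemented with human TDP1 were seeded at 400 cells/well in medium containing 20 nM camptothecin, exposed to pin-transferred compounds, and grown at 37 °C for at least 48 hr. Viability was read as ATP luminescence.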
HT1080NT lethal: qHTS for induction of synthetic lethality in tumor cells producing 2HG: qHTS for the HT-1080-NT fibrosarcoma cell line; HT-1080-NT fibrosarcoma viability, CellTiter-Glo ATP luminescence, 48 h; Potency, µM (doses to about 46.1 µM), inactives show at the highest dose activity, negative = less viability, usual class: cytotoxic; hit rate 1.6% among 360,000; AID 686970, 2013;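 also: NT is the 2HG producing partner of a matched IDH1 knockdown line; potency is read from the fitted curve at half-maximal effect; 0% = DMSO-treated cells and -100% = media-only wells without cells; nearly all actives have a fitted effect of over 55% in size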
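Viability by CellTiter-Glo luminescence after 48 h compound exposure at 37C of HT-1080-NT cells (750/well, RPMI, 5% FBS). % activity scaled between DMSO wells and medium-only wells, then curve-fitted and categorized by curve class.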
Numbers without * were called inactive; ? = inconclusive; . = no result given; ! = not active in a repeat; [ ] = remark or other dose. Shown are actives, neighbours in structure and some others; about 19% of the full set was active somewhere. Unless noted, calls follow the shape of the dose curve; as a rule, active = well fitted curve in the direction sought with a large enough effect; inconclusive = small, poorly fitted or top-dose-only effect, or another doubt; inactive = no such curve, though single readings can be large; an effect the other way counts as inactive or inconclusive. Unless noted, % is scaled to controls: 0 for no effect and ±100 for the full control effect.

SMILES	DT40 TDP1 no CPT	HT1080 IDH1KD tx	IL1B secr inh	TDP1 cell CPT	HT1080NT lethal
C[C@]12CCC3C(CC[C@H]4C[C@H](O)CC[C@]34C)C1C[C@@H](O)[C@H]2O (some centres undefined)	?	-1%	3	?	-10%
CC(=O)CCc1ccccc1	7%	8%	8	40%	0%
Fc1cccc(-c2ccc3c(c2)CN(C(=S)NCCc2ccccc2)Cc2cnnn2-3)c1	?	-22%	-57*	?	?
CCOC(=O)c1c(N)n(CCN2CCCCC2)c2nc3ccccc3nc12	-27%	-6%	-83*	-17%	-2%
Cn1cccc1/C=C1\C(=O)NC(=O)N(Cc2ccccc2)C1=O	2.1µM*	?	39	5.8µM*	?
COc1cccc(/C=C2\N=C(c3cncc(Br)c3)OC2=O)c1	23µM*	13%	10	?	12%
CC(N)CCCC(C)(C)O (centres undefined)	-6%	.	.	0%	.
COc1cc(/C=C/c2nc3ccccc3c(=O)n2-c2ccccc2O)ccc1O	?	?	-66*	?	?
C#CCN(C[C@@H]1[C@@H](OC(=O)Nc2c(C)noc2C)[C@@H](OC(=O)Nc2c(C)noc2C)Cn2c(=O)n(CCCCCC)c(=O)n21)S(=O)(=O)c1ccc(C)cc1	21µM*	-10%	-59*	18µM*	-13%
Cc1ccc(/C(CSc2nccn2-c2ncc(C(F)(F)F)cc2Cl)=N\O)cc1	18µM*	-14%	1	?	-10%
O=C(OCC(=O)c1ccc([N+](=O)[O-])cc1)/C(=C/c1ccc(Cl)cc1)NC(=O)c1ccccc1	23µM*	7%	-12	16µM*	-1%
c1ccc(CCc2ccc3n2Cc2cnnn2-c2ccccc2-3)cc1	?	?	-58*	6.5µM*	?
c1ccc(CN2CCc3nc4ccccc4cc3C2)cc1	-18%	0%	-11	?	-13%
CCc1ccc(OCCCN=C(C)c2c(O)n(C)c(=O)n(C)c2=O)cc1	18µM*	?	15	13µM*	-6%
CC1=CC(=O)NP(=O)(Oc2ccc3ccccc3c2)N1 (centres undefined)	10µM*	-1%	24	9.2µM*	3%
CC(C)(C)n1nnnc1C(c1ccnc2ccccc12)N1CCC2(CC1)C(=O)NCN2c1ccccc1 (centres undefined)	?	5%	-9	?	-1%
CCC(=O)[C@@H](C)[C@@H](O)[C@H](C)C[C@@H](C)C1OC(=O)C[C@@]2(O)CC=C(C)C(O2)C(C)=CCCC[C@H](O[C@H]2C[C@@H](OC(N)=O)[C@H](O)[C@@H](C)O2)C=C[C@H](C)C[C@H]1C (some centres undefined)	0.52µM*	21µM*	-21	0.46µM*	12µM*
CCSc1nnc(NC(=O)c2cccn(Cc3ccc(Cl)cc3)c2=O)s1	1%	.	.	0%	.
COC(=O)C1C(OC(=O)c2ccccc2)CC2CCC1N2C (centres undefined)	-4%	-1%	-12	5%	-15%
CC12CCC(=O)C=C1CCC1C2CCC2(C)C(O)(C(=O)CO)CCC12O (centres undefined)	-21%	17%	-8	0%	9%
Cc1ccc(C[N+](C)(C)C)o1	-12%	.	.	?	.
O=C(N[C@@H]1N=C(c2ccccc2F)c2cccc3c2N(CC3)C1=O)c1cc2ccccc2[nH]1	?	.	.	-15%	.
CCc1nc2c(OCc3ccc(C(F)(F)F)cc3)cccn2c1N(C)C(=O)C(C)C	26µM*	-11%	-23	?	-12%
c1cncc(CNC2=NCCCCC2)c1	4%	19%	6	2%	9%
COc1cc(O)c2c(c1)/C=C/C[C@H](O)[C@H](O)C(=O)CCC[C@H](C)OC2=O	?	4%	-81*	?	7%
SMILES	DT40 TDP1 no CPT	HT1080 IDH1KD tx	IL1B secr inh	TDP1 cell CPT	HT1080NT lethal
COc1ccc(-n2c(/C=C3\C(=O)Nc4ccccc43)nc3ccccc3c2=O)cc1	?	1%	-22	?	12%
COc1cc(CNCCc2c[nH]c3ccccc23)cc(OC)c1	23µM*	?	-80*	?	?
O=C1NC(=O)C(=Cc2cccs2)C(=O)N1	16µM*	-10%	-18	18µM*	2%
CC1C=CCCC12C(=O)NC(=O)NC2=O (centres undefined)	-19%	10%	7	-26%	8%
CCOC(=O)[C@]12Cc3c(cc(OC)c(OC)c3OC)[C@H]1N(C)C(=O)c1ccccc12	21µM*	1%	-55*	?	11%
C[C@H](CO)N1C[C@H](C)[C@H](CN(C)C(=O)Oc2ccccc2)OCc2cnnn2CCCC1=O	0%	7%	10	-3%	7%
Cc1nc2ccc(Cl)cc2c(=O)n1-c1ccccc1Cl	-85%	-25%	-11	-26%	-15%
CCC(C)N1Cc2ccccc2C1=N (centres undefined)	-1%	19%	1	2%	6%
CCN(CC(=O)Nc1ccccc1C(F)(F)F)C(=O)CCSc1ccc(F)cc1	?	0%	-14	-24%	-5%
COc1nnc(-c2ccc(N3CCCCC3)c(NC(=O)c3ccccc3)c2)c2ccccc12	15µM*	.	.	?	.
COC(=O)C(Cl)C(=O)OC	1%	.	.	0%	.
O=C1c2cccc3cc([N+](=O)[O-])cc(c23)C(=O)N1c1ccccc1O	16µM*	3%	18	21µM*	-4%
CC(C)(C)n1nnnc1C(c1cccc2ccccc12)N1CCC2(CC1)C(=O)NCN2c1ccccc1 (centres undefined)	?	?	-1	?	?
CCC1(C)Cc2ccccc2-c2c1c(=O)n(Cc1ccccc1)c1nnnn21 (centres undefined)	?	-2%	-4	?	-13%
Cc1ccccc1C(=O)Nc1ccc(C(=O)OCc2cc(=O)n3nc(C4CC4)sc3n2)cc1	?	.	.	21µM*	.
COP(=S)(OC)Oc1ccc([N+](=O)[O-])cc1	2.9µM*	.	.	5.8µM*	.
O=P(O)(O)C(Cl)(Cl)P(=O)(O)O	0%	.	.	13%	.
C[C@]12CCC3C(CC[C@H]4C[C@H](N)CC[C@]34C)C1CC[C@H]2O (some centres undefined)	?	6%	-6	?	-5%
CCn1c(=O)oc2cc(NC(=O)CCl)ccc21	15µM*	5.2µM*	-100*	12µM*	8.2µM*

Screens deposited in PubChem BioAssay by National Center for Advancing Translational Sciences (NCATS).
